This is a sample that favours compounds with a hit; in the whole collection about 2.4% have one here.
D2 ag-1 = HTS Assay for Allosteric Agonists of the Human D2 Dopamine Receptor: Primary Screen for Agonists | 0.53% of 340,000 active | HEK293 T-REx D2 cells, calcium flux agonist mode | activation, % at 2 µM;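 active = activation over 3 SD above normal in the single-dose calcium agonist read, cut at about 30% in these data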; also: 0% is about no effect
Target sequence (P14416 whole entry, looked up): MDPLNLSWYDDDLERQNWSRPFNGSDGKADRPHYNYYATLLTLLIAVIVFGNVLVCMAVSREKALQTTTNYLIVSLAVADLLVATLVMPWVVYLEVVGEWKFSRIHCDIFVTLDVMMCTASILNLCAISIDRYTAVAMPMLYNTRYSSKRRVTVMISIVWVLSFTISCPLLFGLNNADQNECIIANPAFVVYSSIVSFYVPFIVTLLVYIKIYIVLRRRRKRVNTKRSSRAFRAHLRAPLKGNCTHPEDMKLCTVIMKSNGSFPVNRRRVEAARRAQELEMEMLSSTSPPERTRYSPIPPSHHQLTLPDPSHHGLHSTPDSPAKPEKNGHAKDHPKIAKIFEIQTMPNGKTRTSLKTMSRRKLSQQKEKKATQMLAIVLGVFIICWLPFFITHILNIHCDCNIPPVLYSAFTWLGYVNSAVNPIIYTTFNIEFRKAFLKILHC
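In this primary screen, compounds producing a positive calcium signal within 180 s of addition to tetracycline-induced, force-coupled HEK293 Trex D2 cells are flagged; cells are dye-loaded with a no-wash calcium kit beforehand.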
D2 antagonist = HTS Assay for Allosteric Antagonists of the Human D2 Dopamine Receptor: Primary Screen for Antagonists; D(2) dopamine receptor (Homo sapiens), P14416; HEK293 TREx D2 cells, calcium flux, dopamine EC80; inhibition, % at 10 µM; 2% of 340,000 active; in the data active = inhibition above about 30%; inactive = below that, where a call was filed; also: 0% is about no effect
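Antagonism is scored as inhibition of an EC80 dopamine-evoked calcium signal in a force-coupled, tetracycline-inducible HEK293 T-REx D2 line, with compound present 180 s before agonist.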
D2 PAM-1 = HTS Assay for Positive Allosteric Modulators of the Human D2 Dopamine Receptor: Primary Screen for Potentiators | HEK293 T-REx D2, calcium flux, EC20 dopamine potentiation | D(2) dopamine receptor (Homo sapiens), P14416 | 0.34% of 340,000 active | potentiation, % at 10 µM;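 active = potentiation over 3 SD above the plate norm, cut at about 30% in these data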; also: 0% is about no effect
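Cells plated with tetracycline inducer and held overnight at 30 C; calcium dye loaded 30–90 min at room temperature; baseline taken, compound added and read 180 s; EC20 dopamine then added and read 180 s.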
D2 ag-2 = Beta-Arrestin HTS for Positive Allosteric Modulators of the Human D2 Dopamine Receptor: Agonists; D(2) dopamine receptor (Homo sapiens), P14416; DiscoveRx PathHunter D2 beta-arrestin, luminescence, 90 min; 100% = 57 uM dopamine signal; activation, % (no concentration beside the values); 0.084% of 360,000 active; AID 624465, 2012; in the data active = activation above about 40%; inconclusive = between about 15% and that limit
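DiscoveRx PathHunter D2 beta-arrestin cells (2,100/well) attached overnight, then compound-stimulated 90 min at 37 C in HBSS/10 mM HEPES/0.1% Tween-20 buffer; beta-galactosidase complementation read by luminescence after 1 h at ambient temperature. Dopamine 57 uM final (EC100) as control.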
D2 PAM-2 = Beta-Arrestin HTS for Positive Allosteric Modulators of the Human D2 Dopamine Receptor: Potentiators | D(2) dopamine receptor (Homo sapiens), P14416 | DiscoveRx D2 beta-arrestin cells, luminescence, 90 min; 100% = 57 uM dopamine signal | potentiation, % (no concentration beside the values) | 0.23% of 360,000 active | AID 624464, 2012; in the data active = potentiation above about 50%; inconclusive = mostly about 30% to 49%
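PathHunter D2 cells, attached overnight at 37 deg C, received compound in DMSO plus dopamine at EC20 (50 nM final) for 90 min at 37 deg C. Beta-arrestin recruitment was read as luminescence after 1 h with detection reagent at ambient temperature.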
The depositor's hits bear a star; ? = inconclusive; nt = not tested or not shown; ! = not confirmed by another sample.

SMILES	D2 ag-1	D2 antagonist	D2 PAM-1	D2 ag-2	D2 PAM-2
Cc1cc(C)c[n+](-c2nc3ccccc3nc2C(=C=[N-])C#N)c1	1	34*!	-2	-2	-2
Cc1ccccc1/C=N/NC(=O)c1cccnc1	0	-12	4	-7	-3
CCN(CC)c1ccc2cc(C=O)c(=O)oc2c1	65*	-46	-6	-2	-13
Cc1cc(C(=O)NC2CCCC2)c2ccccc2n1	nt	nt	-1	1	-8
O=C(Nc1nnc(SCc2ccc(F)cc2)s1)c1cnccn1	1	33*	1	-3	-12
Cc1cc(=O)[nH]c2nnc(SCc3ccccc3F)n12	-2	nt	3	nt	nt
COc1ccc(C(=O)Nc2ccc(N3CCN(Cc4ccccc4)CC3)cc2)cc1	1	6	-9	-10	2
CCCCOC(=O)C1[C@H]2C(=O)N(Cc3cccs3)C[C@]23C=C[C@H]1O3 (stereo not given in full)	2	0	16	4	1
O=C(NC1CCCCC1)c1cc(S(=O)(=O)N2CCOCC2)ccc1Cl	-3	-9	nt	0	-3
O=C(O)c1ccc(NS(=O)(=O)c2cc(C(=O)O)ccc2Br)cc1	0	1	1	7	70*
COc1cc(OC)c(NC(=O)C2=C(C)C(=O)OC23CCCCCC3)cc1Cl	-1	nt	nt	nt	nt
O=[N+]([O-])c1ccccc1NCCNS(=O)(=O)c1ccc(Cl)cc1	2	34*	-2	-4	-15
COc1ccc(C(C)=O)c(OC(=O)c2ccc(OC)c(OC)c2)c1	1	-2	36*	-3	-4
FC(F)(F)c1ccc(C2[C@H]3CN(Cc4ccc(-c5ccccc5)cc4)[C@H](c4ccccc4)C34CC2(c2ccccc2)C4)cc1 (stereo not given in full)	0	35*	7	0	-1
CCOC(=O)c1c(C)[nH]c(N=Nc2ccc(C)cc2)c1C	1	-5	10	-1	-18
Cc1ccc(NC(=O)c2cccc(S(=O)(=O)N3CCc4ccccc4C3)c2)nc1	0	31*	5	-2	-3
CC1=C(c2ccc(C(C)C)cc2)S(=O)(=O)NC1=NCc1ccc(OC(C)C)cc1	7	nt	0	nt	nt
NC(=O)CCN1CCN(CCOC2Cc3cc(Cl)ccc3Sc3ccccc32)CC1 (stereo not given)	0	94*	-25	3	-37
CC(C)N(C(=O)CSc1cn(CC(=O)N2CCCCCC2)c2ccccc12)C(C)C	1	nt	3	nt	nt
O=C(COC(=O)c1cc[n+]([O-])cc1)Nc1ccc(SC(F)F)cc1	1	31*	-5	-1	0
Cc1cc2nc(CCN(C(=S)NCC(C)C)C3CCCC3)[nH]c2cc1C	1	13	-13	1	-24
CCCN1C(=O)c2cccc3c(N4CCCCC4)ccc(c23)C1=O	9	-7	-2	1	-8
COC(=O)c1ccc(CNC(=O)c2ccc3c(c2)NC(=O)CS3)cc1	0	37*	-21	-4	4
Cc1ccc(C)c(CN2C(=O)c3ccccc3S(=O)c3ccc(C(=O)N4CCN(c5cccc(Cl)c5)CC4)cc32)c1 (stereo not given)	0	nt	-9	nt	nt
CCCNC(=O)CS(=O)(=O)Cc1nc(-c2ccccc2C)oc1C	0	40*	6	-3	-3
SMILES	D2 ag-1	D2 antagonist	D2 PAM-1	D2 ag-2	D2 PAM-2
CCN1CCN(Cc2ccc(NC(=O)c3ccc(C)c(NC(=O)c4c[nH]c5cc(C(F)(F)F)ccc5c4=O)c3)cc2C(F)(F)F)CC1	-1	36*	-4	-2	0
COc1cccc(C(=O)CSc2nc3cccnc3n2C)c1	1	37*	-3	1	-3
CC(CCc1ccccc1)NC(=O)COC(=O)c1ccc(S(C)(=O)=O)c([N+](=O)[O-])c1 (stereo not given)	0	2	-2	-2	-6
CCCCCC(=O)Nc1ccc2oc(-c3cncc(Br)c3)nc2c1	1	-16	11	0	-9
CCOc1nc(C)ccc1-c1noc(-c2ccco2)n1	0	-13	35*	-1	-10
CC(=O)Nc1ccc(N=Cc2c(O)c3ccccc3oc2=O)cc1	nt	nt	nt	-5	-8
COc1cccc(-c2ccc(-c3noc(-c4ccccc4Br)n3)c(OC)n2)c1	0	nt	11	nt	nt
CC1=C(C(=O)OCc2ccccc2)C(c2cccc([N+](=O)[O-])c2)NC(=O)N1 (stereo not given)	1	2	4	4	59*
O=C(COC(=O)c1ccc(O)cc1O)Nc1ncc(Cl)cc1Cl	2	31*	-1	5	9
Cc1ccc(OCc2cc(C(=O)N(C)Cc3nccn3C)no2)cc1C	-1	-19	0	-1	-9
CC(C)CC1=NN2C(=N)/C(=C\c3coc4ccccc4c3=O)C(=O)N=C2S1	13	-4	2	3	4
O=C(Nc1cccc2c1CCCC2)c1cc([N+](=O)[O-])cc([N+](=O)[O-])c1	-3	6	-5	9	62*
CC(C)c1c(O)ccc2c1CC[C@H]1C(C)(C)CCC[C@]21C	nt	nt	nt	-5	-8
CC1CCN(c2oc(-c3ccc(F)cc3)nc2C#N)CC1	-1	3	1	3	-8
COc1ccc(Nc2c(-c3ccccn3)nc3ccc(Cl)cn23)cc1	0	nt	9	nt	nt
C=CCNC(=O)c1cc(Cl)ccc1Cl	0	-15	33*	0	-4
C/C(CC(=O)Nc1ccccn1)=N\NC(=O)c1ccccc1O	3	47*	3	-6	-13
O=C(Nc1ccccc1)c1ccccc1CCc1ccccc1	1	32*	-4	-1	-12
COc1ccc(-n2nc([N+](=O)[O-])c(=NCCc3ccc(OC)c(OC)c3)n2O)cc1	1	-1	3	?	137*

Source: PubChem BioAssay
